# Compound activity as filed in PubChem BioAssay.
# BL2 CD40 inh: CD40 pathway inhibition in BL2 cells | BL2 NF-kB luciferase reporter, CD40L-induced, 4 h | inhibition, % at 10 µM | 83,000 compounds, 0.94% hits | AID 1053188;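 active = mean inhibition of at least 50% with a set share of replicates also reaching that level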;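 also: 0% = neutral control wells and 100% = IKK inhibitor VII at 50 µM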
# The depositor's hits bear a star; ! = a repeat was not active; [ ] = remark or other dose. Shown is part of a subset that was picked to be rich in hits.
SMILES,BL2 CD40 inh
C[C@H](CO)N1C[C@H](C)[C@H](CN(C)Cc2ccc(Oc3ccccc3)cc2)OCc2ccccc2-c2ccccc2C1=O,57*[25 µM]
CN1c2ccc(C3=CCCCC3)cc2[C@@H]2[C@@H](CCN2C(=O)C2CC2)[C@H]1CO,-22
COc1ccc2c3c([nH]c2c1)[C@@H](CO)N(C(=O)CN(C)C)CC31CCN(Cc2cncnc2)CC1,-5[25 µM]
COc1ccc(CNC(=O)N(C)C[C@H]2OCc3ccccc3-c3ccccc3C(=O)N([C@H](C)CO)C[C@H]2C)cc1,-10[25 µM]
CS(=O)(=O)N1[C@@H](CO)[C@@H](c2ccccc2)C12CN(C(=O)c1ccccc1F)C2,-7[25 µM]
O=C(Cn1cnc2ccccc2c1=O)c1ccc2c(c1)OCCO2,-58
CCSc1ccc(-c2cc(NC=O)c3ncc(-c4cccc(C(=O)N(C)C)c4)n3c2)cc1,51*
Nc1nc2ccccc2cc1S(=O)(=O)c1ccccc1,6
C[C@@H]1CN(C)C(=O)Cc2cc(N)ccc2O[C@H]1CN(C)C,6
CC(=O)c1cccc(NC(=O)N2CCCc3ccccc32)c1,-23
OC[C@@H]1[C@H](c2ccc(/C=C/c3ccccc3)cc2)[C@@H]2CN(Cc3ccncc3)CCCCN12,-27[25 µM]
O=C(NCCc1ccccc1)c1ccc2nccnc2c1,72*
CC(=O)N1[C@H](CO)[C@@H](c2ccccc2)C12CN(Cc1ccc(Cl)cc1)C2,2[25 µM]
O=[N+]([O-])c1ccc(C=CC=Cc2ccccc2)cc1,3
Cc1noc(C)c1C(=O)N(C)C[C@@H]1OCc2ccccc2-c2ccccc2C(=O)N([C@H](C)CO)C[C@H]1C,-12[25 µM]
COc1cccc(C#Cc2ccc([C@H]3[C@@H](C#N)N(C(=O)C4CCCC4)[C@@H]3CO)cc2)c1,77*
O=C(c1cc(-c2ccc3c(c2)OCO3)on1)N1CCN(c2ccccc2)CC1,-38
CC(C)(C)n1ncc2c(=O)n(CC(=O)OCc3ccccc3)cnc21,98*
N#C[C@H]1[C@H](c2ccccc2-c2ccc(F)cc2)[C@@H](CO)N1C(=O)NC1CCCCC1,30[25 µM]
CC(C)[C@H]1C(=O)NCCC=CC[C@H](C)Oc2ccccc2C(=O)N1C (mixture of isomers),2[25 µM]
CCCNC(=O)N1[C@H](CO)[C@H](c2ccc(-c3cccc(OC)c3)cc2)[C@@H]1C#N,68*[25 µM]
CNC[C@@H]1Oc2c(NS(C)(=O)=O)cccc2C(=O)N(C)C[C@@H]1C,-3
COc1ccccc1NC(=O)N1C[C@H](O)COC[C@H]2O[C@@H](CC(=O)N3CCC(Cc4ccccc4)CC3)CC[C@@H]21,14[25 µM]
C[C@@H]1CN([C@@H](C)CO)C(=O)c2cc(NC(=O)Cc3cn(C)c4ccccc34)ccc2O[C@@H]1CN(C)Cc1ccc2c(c1)OCO2,5[25 µM]
Cc1cccc(-c2ccc(C3[C@@H]4CN(C(=O)Nc5ccccc5)C[C@H]3N4)cc2)c1 (some centres not stated),0
SMILES,BL2 CD40 inh
N#C[C@@H]1[C@H](c2ccccc2-c2cccc(F)c2)[C@H](CO)N1C(=O)C1CCCC1,1
CC(=O)Nc1ccc2c(c1)Cc1ccc(Cl)cc1-2,-51
O=C(C[C@H]1C[C@H]2c3cc(NC(=O)c4ccc5c(c4)OCO5)ccc3O[C@H]2[C@H](CO)O1)NC1CCCC1,-26
S=C(NCc1ccc(Cl)cc1)N1CCN(c2ccccn2)CC1,6
O=C(c1ccc(F)cc1)N1C[C@@H]2N[C@H](C1)C2c1ccc(/C=C/c2ccccc2)cc1 (some centres not stated),50*![25 µM]
Cc1ccc(NC(=O)CNC(=O)c2ccc(Oc3ccccc3)cc2)nc1,-20
CC(C)C(=O)NC(c1ccco1)c1ccc2cccnc2c1O (configuration not stated),-36
Fc1ccccc1/C=C1\CCCC2=C1Nc1nnnn1C2c1ccccc1F (configuration not stated),75*
O=C(CN1c2ccccc2Sc2ccccc21)N/N=C/c1ccc(Cl)cc1,16
O=C(C1CC1)N1C[C@@H]2[C@H](c3ccccc31)[C@H](CO)N2S(=O)(=O)c1ccccc1,8
CC(C)NC(=O)N(C)C[C@@H]1Oc2ccc(N(S(C)(=O)=O)S(C)(=O)=O)cc2C(=O)N(C)C[C@@H]1C,1
CCCNC(=O)N1[C@H](CO)[C@@H](c2ccccc2)[C@H]1CNC(=O)c1ccc(F)cc1,8
CO[C@H](CN(C)Cc1cc(F)ccc1F)[C@H](C)CN(C(=O)Nc1ccc(C(F)(F)F)cc1)[C@H](C)CO,53*[25 µM]
CC(=O)N(C)C[C@H]1Oc2c(NC(=O)NC(C)C)cccc2C(=O)N(C)C[C@H]1C,-2
CCCC(=O)Nc1ccc2c(c1)C(=O)N(C)C[C@H](OC)[C@H](C)CN(C(=O)c1ccccn1)[C@@H](C)CO2,-1[25 µM]
CC(=O)Oc1ccccc1C(=O)C=Cc1cccc([N+](=O)[O-])c1,89*
C[C@H](CO)N1C[C@H](C)[C@@H](CN(C)C(=O)Nc2ccc(F)cc2)OCc2ccccc2-c2c(n(C)c3ccccc23)C1=O,31[25 µM]
